We go through 19 compounds from PubChem BioAssay (NCI).

Holding throughout (experiment): NCI-60 one-dose screen, 48 h (100 = growth as untreated, 0 = no growth, -100 = all killed)
Holding throughout (details): 10 µM

The test system of experiment [1] is DU-145 prostate.
Experiment [2] concerns K-562 leukemia.
Experiment [3] has as its system MALME-3M melanoma.
Experiment [4] has as its system MDA-MB-231 breast.
For experiment [5], the system named is SF-268 CNS.
Experiment [6] has as its system SF-295 CNS.
In experiment [7] the test system is SF-539 CNS.
Experiment [8] has as its system UACC-257 melanoma.
The test system of experiment [9] is M14 melanoma.

This is part of a sample that, as a whole, favours compounds with a hit. Of some 83,000 tested, about 20% had one in any assay.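 Results are percent growth after 48 hours of single-concentration exposure. 100 means growth as in untreated cells, lower positive values show inhibition; negative values down to -100 show cell death.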 Values without a mark were called inactive. The source made the active and inactive calls. Rule for the calls: active = growth percent below 10; inactive = the rest.

In the case of `CCCn1c(=O)c2[nH]c(-c3ccc(OCc4nc5ccccc5[nH]4)cc3)nc2n(CCC)c1=O`, the growth in [1] is 54%; in experiment [2] it was 76%; in experiment [3], -36.4% (active); in experiment [4] it was -42.6% (active); in [5], 38%; in [6], 37.4%. Further, the growth in [7] was -44.3% (active); in [8] it was 82.3%; in experiment [9], 73.7%.
For the compound `CCCCSc1nc(Nc2ccc(/C(C)=N/NC(N)=S)cc2)c(C#N)c(-c2ccccc2)n1`, the growth in [1] was 36.2%; in [2], 33%; in experiment [3], 35.2%; in experiment [4] it was 18.3%; in experiment [5], 67%; in [6], 24.7%. Moreover, the growth was 19.3% in experiment [7], 90.3% in experiment [8] and 76.6% in experiment [9].
Turning to `Cc1cc(=O)oc2cc(OCCCCOc3ccc(/C=C/C(=O)Nc4cccc(Cl)c4)cc3)ccc12`, the growth in experiment [1] was 46.5%; in experiment [2], 63.8%; in [3], 29.8%; in [4] it was 88.3%; in [5] it was 61.4%; in experiment [6], 78.6%. Moreover, the growth is 72.6% in experiment [7], 81.5% in [8] and 71.9% in experiment [9].
For `CC(=O)Nc1ccc(-c2cn(-c3cccc(C(=O)Nc4cccc(OC(F)(F)F)c4)c3)nn2)cn1`, the growth was 84.4% in [1]; 61.8% in experiment [2]; 26.4% in [3]; 97.4% in experiment [4]; 86.3% in [5]; 87.4% in experiment [6]. The growth in experiment [7] is 84.3%; in experiment [8], 89.8%; in [9], 80.4%.
In the case of `N#Cc1ccc(NC(=O)CSc2ccc(-c3ccc(Br)cc3)nn2)cc1`, the growth in [1] was 88.8%; in [2], 48.7%; in experiment [3], 68.8%; in [4] it was 76.7%; in experiment [5] it was 62.6%; in [6], 58.9%. Further, the growth in [7] was 67.2%; in experiment [8] it was 47.3%; in experiment [9], 63.5%.
Turning to `Cc1cccc(-c2nc(Nc3ccccc3C(=O)O)c3ccccc3n2)c1`, the growth in [1] was 50.5%; in experiment [2], 28.7%; in [3], 37.2%; in [4], 66.1%; in experiment [5] it was 37.5%; in experiment [6], 27.1%. Besides, the growth was 47.7% in [7], 49.2% in experiment [8] and 25.2% in experiment [9].
On to `CC(=O)c1ccc(Nc2nc(SC(C)C)nc(-c3ccccc3)c2C#N)cc1`, for which the growth is 43.8% in experiment [1]; 43% in [2]; 8.39% (active) in experiment [3]; -0.399% (active) in [4]; 41.1% in experiment [5]; -40.7% (active) in experiment [6]. The growth in [7] is -17.4% (active); in experiment [8] it was 96.1%; in experiment [9] it was 73.8%.
As for `NS(=O)(=O)c1ccc(NC(=O)CSc2ccc(-c3ccccc3)nn2)c(Br)c1`, the growth was 75.9% in experiment [1]; 96% in experiment [2]; 72.8% in [3]; 47.7% in [4]; 20.8% in [5]; 69.9% in [6]. The results for the growth in [7], in experiment [8] and in experiment [9] were 48.5%, 100% and 99.1%, respectively.
Take `COc1ccc2[nH]c(=O)c(CSc3ccc(Nc4nccc(-c5ccc(Cl)cc5)n4)cc3)cc2c1`: the growth in experiment [1] is 111%; in experiment [2], 81.9%; in experiment [3] it was 113%; in experiment [4] it was 90.1%; in [5], 99.9%; in [6], 102%. The results for the growth in experiment [7], in experiment [8] and in experiment [9] were -41% (active), 120% and 109%, respectively.
For `Cc1ccn2c(C(=O)c3ccc(Br)cc3)cc(-c3cc(-c4ccc(N(C)C)cc4)c(C#N)c(N)n3)c2c1`, the growth in [1] is 56.2%; in experiment [2], 68.7%; in [3], -1.54% (active); in [4] it was 39.5%; in experiment [5], 68%; in [6], 68.1%. Besides, the figures for the growth in experiment [7], in [8] and in [9] were 24.2%, 79.7% and 57.7%, respectively.
Turning to `CC1=C(c2cc(-c3ccc(Cl)cc3)c(C#N)c(N)n2)C(c2ccccc2)NC(=S)N1` (stereo unspecified), the growth in [1] is 51.3%; in experiment [2], 36.9%; in [3] it was 4.96% (active); in [4], 51.9%; in experiment [5] it was 51%; in experiment [6] it was 78.1%. Besides, the growth was 39.9% in experiment [7], 77.7% in experiment [8] and 49.8% in [9].
`COc1ccc(C(=O)/C=C/c2ccc(Cl)c(C(F)(F)F)c2)cc1S(N)(=O)=O`: the growth in experiment [1] was -20.9% (active); in [2], 5.18% (active); in [3], -97.9% (active); in experiment [4], -100% (active); in experiment [5], -40.5% (active); in experiment [6], -100% (active). Besides, the growth in [7] was -100% (active); in experiment [8] it was -78.2% (active); in [9], -87.5% (active).
On to `O=C1CCC(N2Cc3cc(NC(=O)COc4ccccc4)ccc3C2=O)C(=O)N1` (stereo unspecified), for which the growth in experiment [1] is 111%; in experiment [2] it was 93.6%; in [3] it was 19.2%; in [4], 25.1%; in experiment [5] it was 87.3%; in experiment [6], 71.5%. The figures for the growth in [7], in [8] and in [9] were 78.4%, 110% and 56.3%, respectively.
For `COc1cc(/C=C/C(=O)c2ccc(F)cc2)ccc1Oc1nc(Nc2ccc(F)cc2)nc(N(C)C)n1`, the growth in [1] is 78.4%; in experiment [2], 25.7%; in experiment [3], 84.4%; in [4], 59.4%; in experiment [5] it was 54.8%; in experiment [6] it was 53.1%. Besides, the growth in experiment [7] was 77.5%; in [8], 47.7%; in experiment [9], 68.6%.
As for `C=C[C@@]12CN3CC[C@]1(O)[C@@](C(=O)OC)(CO2)c1[nH]c2ccccc2c1C3`, the growth was 68.3% in experiment [1]; 33.9% in [2]; 95.5% in experiment [3]; 76.9% in experiment [4]; 85.3% in experiment [5]; 71% in [6]. The growth was 71.9% in experiment [7], 49.7% in experiment [8] and 64.4% in experiment [9].
Consider `O=C(NO)c1ccc(-c2nc3ccc4[nH]ncc4c3c3c2CCCC3)cc1`, for which the growth in experiment [1] was 1.34% (active); in experiment [2] it was 10.1%; in experiment [3] it was -80.5% (active); in experiment [4], -27.6% (active); in [5], -53.6% (active); in experiment [6] it was -17.9% (active). The results for the growth in [7], in experiment [8] and in experiment [9] were -97.4% (active), -18.8% (active) and -62.5% (active), respectively.
`N#Cc1ccc(-c2nn(-c3ccc(C(=O)O)cc3)cc2CNc2cc(Cl)cc(C(F)(F)F)c2)cc1`: the growth is 26.7% in experiment [1]; 19.4% in experiment [2]; 14.7% in [3]; 27.7% in experiment [4]; 31.9% in [5]; 9.39% (active) in experiment [6]. Further, the growth in experiment [7] was -26.4% (active); in [8] it was 14.9%; in experiment [9], 11.3%.
On to `O/N=C(\CSc1nnc(-c2c[nH]c3ccccc23)n1-c1ccccc1)c1ccc(Br)cc1`, for which the growth in experiment [1] was -88.5% (active); in experiment [2], -11.1% (active); in [3], -10.2% (active); in experiment [4], -84.2% (active); in [5], -55.6% (active); in [6], -15% (active). Moreover, the growth in [7] was -64.9% (active); in [8], -8.6% (active); in [9], -67.7% (active).
As to `Nc1nc(Nc2ccc(Cl)cc2)nn1Cc1cccc(Br)c1`, the growth in [1] was 53.3%; in experiment [2] it was 20.5%; in [3], 50.6%; in experiment [4] it was 42.6%; in experiment [5] it was 40.7%; in [6], 44.7%. In addition, the figures for the growth in [7], in experiment [8] and in experiment [9] were 37.8%, 58.2% and 35.8%, respectively.
